# Results from PubChem BioAssay (NCATS).
# Records with an inconclusive call do not appear. Entries that show only a call come without a potency. Activity calls are given as the source filed them. Unless noted, the call rests on the fitted dose curve.
# How the values were obtained:
# [1] = qHTS for Inhibitors of the Functional Ribonucleoprotein Complex (vRNP) of Lassa (LASV) Arenavirus: LASV Primary Screen - GLuc reporter signal (AID 1347082; calls by dose curve; tested in HEK293 reporter line; further: nearly all actives have a fitted effect of over 60% in size; further: potency means the concentration at half of the fitted maximal effect)
# [2] = qHTS for Inhibitors of the Functional Ribonucleoprotein Complex (vRNP) of Lassa (LASV) Arenavirus: Viability assay - alamar blue signal for LASV Primary Screen (AID 1347083; calls by dose curve; tested in HEK293 reporter line; further: nearly all actives have a fitted effect of over 80% in size; further: potency means the concentration at half of the fitted maximal effect)
# [3] = qHTS for Inhibitors of the Functional Ribonucleoprotein Complex (vRNP) of Lymphocytic Choriomeningitis Arenaviruses (LCMV): Viability assay - alamar blue signal for LCMV Primary Screen (AID 1347085; calls by dose curve; tested in HEK293 reporter line; further: nearly all actives have a fitted effect of over 80% in size; further: potency means the concentration at half of the fitted maximal effect)
# [4] = target: Nucleoprotein (Lymphocytic choriomeningitis virus (strain Armstrong)) (UniProt P09992); assay: qHTS for Inhibitors of the Functional Ribonucleoprotein Complex (vRNP) of Lymphocytic Choriomeningitis Arenaviruses (LCMV): LCMV Primary Screen - GLuc reporter signal (AID 1347086); further: nearly all actives have a fitted effect of over 70% in size; further: potency means the concentration at half of the fitted maximal effect
# Chain of Nucleoprotein (Lymphocytic choriomeningitis virus (strain Armstrong)) (P09992 whole entry, looked up): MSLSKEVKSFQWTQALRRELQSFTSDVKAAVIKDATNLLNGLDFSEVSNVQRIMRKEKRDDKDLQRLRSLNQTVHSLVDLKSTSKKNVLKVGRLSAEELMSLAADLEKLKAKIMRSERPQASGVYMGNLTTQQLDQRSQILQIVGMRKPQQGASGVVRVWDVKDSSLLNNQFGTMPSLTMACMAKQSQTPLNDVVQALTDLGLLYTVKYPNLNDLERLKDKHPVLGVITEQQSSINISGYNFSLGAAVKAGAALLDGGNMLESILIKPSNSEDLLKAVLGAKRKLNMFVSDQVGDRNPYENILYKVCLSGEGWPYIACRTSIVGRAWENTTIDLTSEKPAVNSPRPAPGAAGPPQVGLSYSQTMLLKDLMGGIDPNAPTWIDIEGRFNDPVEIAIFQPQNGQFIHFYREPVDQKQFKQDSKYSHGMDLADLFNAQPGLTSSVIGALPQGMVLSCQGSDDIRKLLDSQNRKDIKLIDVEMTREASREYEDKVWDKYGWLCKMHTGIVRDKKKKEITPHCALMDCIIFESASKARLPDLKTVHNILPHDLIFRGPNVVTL
# [5] = Cytotoxicity counterscreen for inhibitors of SARS-CoV-2 cell entry (AID 1645845); further: nearly all actives have a fitted effect of over 50% in size
# How it was run: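 Expi293F/hACE2 cells seeded overnight; cpd pin-transferred in DMSO, 1 h preincubation, + media, 48 h 37 C 5% CO2; ATPLite 1step luminescence; normalized to cells and no cells.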
# [6] = Primary qHTS to identify inhibitors of SARS-CoV-2 cell entry (AID 1645846); details: activity change, negative = inhibition: at 57.1 µM (top of the series) unless noted; further: nearly all actives have a fitted effect of over 45% in size; further: potency means the concentration at half of the fitted maximal effect
# How it was run: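 Using luciferase-reporting pseudoviruses carrying Wuhan-Hu-1 spike, the screen tracks entry into stably ACE2-expressing cells over 48 hr. Activity is expressed relative to spike particles versus particles lacking any fusion protein.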
# [7] = test system: CRL-7250; assay: qHTS assay to identify novel small-molecules to repurpose for Merkel cell carcinoma treatment (AID 1296009; active means well fitted curve in the direction sought with a large enough effect; an effect the other way counts as inactive or inconclusive; further: nearly all actives have a fitted effect of over 60% in size); details: MCC and control cell lines, CellTiter-Glo viability, 72 h; series mostly up to 92 µM
# How it was run: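 qHTS format: cells treated with library compounds in DMSO across 8 (NPC) or 11 (MIPE) concentrations. Readout after 72 hr at 37 degree celsius was CellTiter-Glo luminescence.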
# [8] = qHTS profiling of the MIPE4 collection as inhibitors of Plasmodium falciparum (HB3) proliferation (AID 743347; call rule not given here); details: P. falciparum HB3 in erythrocytes, SYBR Green DNA, 72 h; at 28.5 µM (top of the series) unless noted
# How it was run: (§1)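 Erythrocytes infected with P. falciparum (0.3% parasitemia, 2.5% hematocrit) incubated with compounds 72 h at 37 C, 5% CO2. Lysis with saponin/Triton buffer containing SYBR Green I, overnight at room temperature in the dark; DNA fluorescence (485/535 nm) normalised to 0.29 uM artemisinin and DMSO.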
# [9] = qHTS profiling of the MIPE4 collection as inhibitors of Plasmodium falciparum (3D7) proliferation (AID 743344; call rule not given here); details: P. falciparum 3D7 in erythrocytes, SYBR Green DNA fluorescence, 72 h; at 28.5 µM (top of the series) unless noted
# How it was run: as §1
# [10] = qHTS profiling of the MIPE4 collection as inhibitors of Plasmodium falciparum (DD2) proliferation (AID 743345; call rule not given here); details: P. falciparum Dd2 in erythrocytes, SYBR Green DNA, 72 h; at 28.5 µM (top of the series) unless noted
# How it was run: as §1
# [11] = target: Bile acid receptor (Homo sapiens) (UniProt Q96RI1); assay: qHTS assay for small molecule agonists of farnesoid X receptor signaling (AID 588527); details: HEK293T FXR-UAS-bla, beta-lactamase ratio, 16 h; activation: stronger effect = higher value
# Chain of Bile acid receptor (Homo sapiens) (Q96RI1 whole entry, looked up): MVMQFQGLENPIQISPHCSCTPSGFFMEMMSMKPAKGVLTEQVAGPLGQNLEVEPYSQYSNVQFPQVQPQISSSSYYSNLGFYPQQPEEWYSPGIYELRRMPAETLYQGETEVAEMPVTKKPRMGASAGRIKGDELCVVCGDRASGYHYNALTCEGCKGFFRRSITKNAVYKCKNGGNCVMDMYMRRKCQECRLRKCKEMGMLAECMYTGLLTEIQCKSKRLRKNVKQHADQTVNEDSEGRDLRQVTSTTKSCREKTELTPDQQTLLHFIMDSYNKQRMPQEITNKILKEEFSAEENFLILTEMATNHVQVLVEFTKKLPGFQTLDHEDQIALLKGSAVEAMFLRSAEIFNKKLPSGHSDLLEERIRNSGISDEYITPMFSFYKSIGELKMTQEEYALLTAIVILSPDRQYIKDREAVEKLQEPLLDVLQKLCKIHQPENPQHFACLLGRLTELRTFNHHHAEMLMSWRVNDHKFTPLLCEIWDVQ
# How it was run: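 FXR-UAS-bla HEK293T cells (10% dialyzed FBS) preincubated 5-7 h at 37 C, then compounds at up to 92 uM for 16 h at 37 C. CCF4 beta-lactamase read-out after 2 h RT. Normalized to chenodeoxycholic acid (100 uM) and DMSO; Hill fit gave EC50 and efficacy.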
# [12] = target: Peroxisome proliferator-activated receptor delta (Homo sapiens) (UniProt Q03181); assay: qHTS assay for small molecule agonists of peroxisome proliferator-activated receptor delta signaling (AID 588534)
# Chain of Peroxisome proliferator-activated receptor delta (Homo sapiens) (Q03181 whole entry, looked up): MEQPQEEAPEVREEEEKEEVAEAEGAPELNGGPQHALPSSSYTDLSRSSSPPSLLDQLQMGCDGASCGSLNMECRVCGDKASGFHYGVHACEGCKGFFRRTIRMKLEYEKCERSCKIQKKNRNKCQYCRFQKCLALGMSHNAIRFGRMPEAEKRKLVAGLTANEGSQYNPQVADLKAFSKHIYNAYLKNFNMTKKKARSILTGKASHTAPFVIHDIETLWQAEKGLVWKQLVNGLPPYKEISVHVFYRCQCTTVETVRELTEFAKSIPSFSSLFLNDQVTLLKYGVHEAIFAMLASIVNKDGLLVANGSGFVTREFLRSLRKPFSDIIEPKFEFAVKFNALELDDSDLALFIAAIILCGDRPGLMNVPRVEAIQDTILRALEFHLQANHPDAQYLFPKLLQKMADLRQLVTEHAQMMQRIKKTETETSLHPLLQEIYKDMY
# How it was run: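 Cells carrying a PPAR-delta beta-lactamase reporter were treated with compounds for 18 h at 37 °C in agonist mode. CCF4 fluorescence was read after 2 h; EC50 and efficacy from Hill fits.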
# [13] = target: Alpha-galactosidase (Coffea arabica) (UniProt Q42656); assay: Counterscreen for Glucocerebrosidase Inhibitors: qHTS Assay for Coffee Bean alpha-Galactosidase at pH 4.5 (AID 957; active means well fitted curve in the direction sought with a large enough effect; an effect the other way counts as inactive or inconclusive)
# Chain of Alpha-galactosidase (Coffea arabica) (Q42656 whole entry, looked up): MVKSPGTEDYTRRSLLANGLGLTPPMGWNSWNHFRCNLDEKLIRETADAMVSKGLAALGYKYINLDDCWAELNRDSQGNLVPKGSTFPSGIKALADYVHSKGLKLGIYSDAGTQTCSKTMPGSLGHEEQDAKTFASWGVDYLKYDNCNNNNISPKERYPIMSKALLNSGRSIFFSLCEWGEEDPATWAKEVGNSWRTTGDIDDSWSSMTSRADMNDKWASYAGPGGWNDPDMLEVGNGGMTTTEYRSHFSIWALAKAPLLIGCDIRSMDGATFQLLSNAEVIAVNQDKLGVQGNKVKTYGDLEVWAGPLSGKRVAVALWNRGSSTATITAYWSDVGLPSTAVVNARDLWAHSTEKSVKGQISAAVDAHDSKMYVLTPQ
# How it was run: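 Coffee bean enzyme (2 nM) with 80 uM 4-methylumbelliferyl alpha-D-galactopyranoside in 50 mM citric acid, 0.005% Tween-20, pH 4.5, 20 min at room temperature; compounds 0.7 nM–77 uM. Stopped at pH 10, fluorescence 365/440 nm; AC50 from Hill fits.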
# [14] = target: Alpha-galactosidase (Coffea arabica) (UniProt Q42656); assay: Counterscreen for Glucocerebrosidase Inhibitors: qHTS Assay for Coffee Bean alpha-Galactosidase at pH 5.9 (AID 998; active means well fitted curve in the direction sought with a large enough effect; an effect the other way counts as inactive or inconclusive)
# How it was run: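 Green coffee bean enzyme (2 nM final) was incubated with compounds (0.7 nM–77 uM) and 4-methylumbelliferyl alpha-D-galactopyranoside (80 uM) in citrate buffer pH 5.9, 20 min at room temperature. High-pH stop; fluorescence 365/440 nm; AC50 from Hill fits.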
# [15] = Validation screen for inhibitors of Lassa infection (AID 463096)
# [16] = Inducers of the Endoplasmic Reticulum Stress Response (ERSR) in human glioma: Validation (AID 504836; active means well fitted curve in the direction sought with a large enough effect; an effect the other way counts as inactive or inconclusive)
# How it was run: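 Stably transfected U87-MG human glioma cells carrying a GRP78-based luminescent sensor were seeded at 1000 cells/well, pin-dosed with compounds and incubated 16 h. Luciferase reagent was then added, and end-point luminescence was read after 10 min at room temperature.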
# [17] = qHTS profiling of the MIPE4 collection as inhibitors of Plasmodium falciparum (DD2) proliferation (Rep 2) (AID 743346; call rule not given here); details: P. falciparum Dd2 in erythrocytes, SYBR Green DNA, 72 h; at 28.5 µM (top of the series) unless noted
# How it was run: as §1
smiles,measurement,setting,value
CC(C(C)N1CC(=O)NC(=O)C1)N1CC(=O)NC(=O)C1 (stereo unspecified),Potency,[1],inactive
same,Potency,[2],inactive
same,Potency,[3],inactive
same,Potency,[4],inactive
same,Potency,[5],inactive
same,"activity change, negative = inhibition",[6],-28.5%
same,Potency,[7],inactive
CCCCCCCCCCCCCCCC(=O)O[C@H]1[C@@H](O)[C@@H](O)[C@@H]([C@H](NC(=O)[C@@H]2C[C@@H](CCC)CN2C)[C@H](C)Cl)O[C@@H]1SC,"growth, % of control",[8],81.5%
same,Potency,[1],inactive
same,Potency,[2],inactive
same,Potency,[3],inactive
same,Potency,[4],inactive
same,Potency,[5],inactive
same,Potency,[6],inactive
same,Potency,[7],inactive
CC(C)N(CC[C@H](c1ccccc1)c1cc(CO)ccc1O)C(C)C,"parasite growth, % of DMSO control",[9],81.5%
same,"parasite growth remaining, % of DMSO control (lower = more inhibition)",[10],83.7%
same,Potency,[1],inactive
same,Potency,[2],inactive
same,Potency,[3],inactive
same,Potency,[4],inactive
same,Potency,[7],inactive
O=C(/C=C/C=C/c1ccc2c(c1)OCO2)N1CCCCC1,activation,[11],4.73% (inactive)
same,Potency,[12],inactive
same,Potency,[1],inactive
same,Potency,[2],inactive
same,Potency,[3],inactive
same,Potency,[4],inactive
same,Potency,[5],inactive
same,"activity change, negative = inhibition",[6],-9.28%
same,Potency,[7],inactive
CC1CCN(c2cc(N3CCN(C)CC3)ccc2NC(=O)c2cc(C#N)c[nH]2)CC1,Potency,[1],inactive
same,Potency,[2],inactive
same,Potency,[3],inactive
same,Potency,[4],inactive
same,Potency,[5],inactive
same,"activity change, negative = inhibition",[6],-17.8%
same,Potency,[7],inactive
CC1CNc2c(cccc2S(=O)(=O)N[C@@H](CCCN=C(N)N)C(=O)N2CC[C@@H](C)C[C@@H]2C(=O)O)C1 (stereo partly specified),Potency,[1],inactive
same,Potency,[2],inactive
same,Potency,[3],inactive
same,Potency,[4],inactive
same,Potency,[5],inactive
same,"activity change, negative = inhibition",[6],-11.7%
same,Potency,[7],inactive
O=C(NC1CCOCC1)c1ccc(-c2cc(-c3cn[nH]c3-c3ccccn3)ccn2)cc1,Potency,[1],inactive
same,Potency,[2],inactive
same,Potency,[3],inactive
same,Potency,[4],inactive
same,Potency,[5],inactive
same,"activity change, negative = inhibition",[6],-3.94%
same,Potency,[7],inactive
Cc1ccccc1C(C(=O)NC1CCCCC1)N(C(=O)CNc1ccc(C#N)cc1)c1cccc(F)c1 (stereo unspecified),Potency,[1],inactive
same,Potency,[2],inactive
same,Potency,[3],inactive
same,Potency,[4],inactive
same,Potency,[5],inactive
same,"activity change, negative = inhibition",[6],1.58%
same,Potency,[7],inactive
COc1ccccc1N1CCN(CCN(C(=O)C2CCCCC2)c2ccccn2)CC1,outcome,[13],inactive
same,outcome,[14],inactive
same,Potency,[15],inactive
same,outcome,[16],inactive
same,Potency,[1],inactive
same,Potency,[2],inactive
same,Potency,[3],inactive
same,Potency,[4],inactive
same,Potency,[7],inactive
Cc1ccccc1-n1c(Cn2nc(-c3cccc(O)c3)c3c(N)ncnc32)nc2cccc(C)c2c1=O,Potency,[1],19.3 µM (active)
same,Potency,[2],6.11 µM (active)
same,Potency,[3],4.32 µM (active)
same,Potency,[4],3.85 µM (active)
same,"activity change, negative = inhibition",[6],-14.4%
same,Potency,[7],inactive
C[C@@H]1C(=O)O[C@H]2CC34[C@H]5C[C@@H](C(C)(C)C)C36[C@H](OC(=O)[C@@H]6O)O[C@@]4(C(=O)O5)[C@]21O (stereo partly specified),"parasite growth, % of DMSO control",[9],77.1%
same,"parasite growth, % of control (lower = inhibition)",[17],91.1%
same,"growth, % of control",[8],102%
same,Potency,[1],inactive
same,Potency,[2],inactive
same,Potency,[3],inactive
same,Potency,[4],inactive
same,Potency,[5],inactive
same,Potency,[6],inactive
same,Potency,[7],inactive
O=C(O)C(=O)Nc1cccc(C2=NN=N[N]2)c1,"parasite growth, % of DMSO control",[9],82.2%
same,"parasite growth, % of control (lower = inhibition)",[17],136%
same,"growth, % of control",[8],97.2%
same,Potency,[1],inactive
same,Potency,[2],inactive
same,Potency,[3],inactive
same,Potency,[4],inactive
same,Potency,[7],inactive
COc1ccc([C@@H]2CNC(=O)C2)cc1OC1CCCC1,Potency,[1],inactive
same,Potency,[2],2.73 µM (active)
same,Potency,[3],3.43 µM (active)
same,Potency,[4],inactive
same,Potency,[5],inactive
same,"activity change, negative = inhibition",[6],2.39%
same,Potency,[7],inactive
O=C1CCC[C@@H]2[C@H]3CCC[N+]4([O-])CCC[C@@H](CN12)[C@@H]34 (stereo partly specified),Potency,[1],inactive
same,Potency,[2],inactive
same,Potency,[3],inactive
same,Potency,[4],inactive
same,Potency,[5],inactive
same,"activity change, negative = inhibition",[6],-3.17%
same,Potency,[7],inactive
Cc1ccccc1C(C(=O)NC1CCCCC1)N(C(=O)Cn1ccnc1C)c1cccc(F)c1 (stereo unspecified),Potency,[1],inactive
same,Potency,[2],inactive
same,Potency,[3],inactive
same,Potency,[4],inactive
same,Potency,[5],inactive
same,"activity change, negative = inhibition",[6],-3.95%
same,Potency,[7],inactive
COc1ccc2c(OCc3nnc4ccc(-c5ccccc5)nn34)ccnc2c1,Potency,[1],inactive
same,Potency,[2],inactive
same,Potency,[3],inactive
same,Potency,[4],inactive
same,Potency,[5],inactive
same,"activity change, negative = inhibition",[6],-13.2%
same,Potency,[7],inactive
CCN1C[C@H](C)n2c(c(O)c3c(=O)n(Cc4ccc(F)c(Cl)c4)nc(C(=O)NC)c32)C1=O,"parasite growth, % of DMSO control",[9],43.2%
same,"parasite growth, % of control (lower = inhibition)",[17],45.4%
same,"growth, % of control",[8],48.6%
same,Potency,[1],inactive
same,Potency,[2],inactive
same,Potency,[3],inactive
same,Potency,[4],inactive
same,Potency,[7],inactive
COc1ccc2cc(-c3nc(-c4ccc(S(C)=O)cc4)[nH]c3-c3ccncc3)ccc2c1 (stereo unspecified),Potency,[1],inactive
same,Potency,[2],24.3 µM (active)
same,Potency,[3],4.85 µM (active)
same,Potency,[4],17.2 µM (active)
same,Potency,[6],31.6 µM (active)
same,Potency,[7],inactive
CN(C)CC(C)(C)CNc1nn2c(-c3ccccc3)nnc2cc1C1CCC1,Potency,[1],inactive
same,Potency,[2],15.3 µM (active)
same,Potency,[3],2.17 µM (active)
same,Potency,[4],17.2 µM (active)
same,Potency,[5],inactive
same,"activity change, negative = inhibition",[6],-2.68%
same,Potency,[7],inactive
c1coc(CNc2ncnc3nc[nH]c23)c1,"parasite growth, % of DMSO control",[9],71.1%
same,"parasite growth, % of control (lower = inhibition)",[17],80%
same,"growth, % of control",[8],65.3%
same,Potency,[1],inactive
same,Potency,[2],inactive
same,Potency,[3],inactive
same,Potency,[4],inactive
same,Potency,[5],inactive
same,"activity change, negative = inhibition",[6],0.628%
same,Potency,[7],inactive
